# In the library only some 8% were active in any assay of this set; here they are far more common.
# MCF10A rerep – inducers of DNA re-replication in MCF 10A breast cells; MCF 10A DNA re-replication, Hoechst nuclear intensity, 48 h; Potency, µM (top dose mostly 46.1 µM), without a hit: at the top dose activity, positive = re-replication, hits mostly activators; 2.9% of 350,000 active; also: % of control where 0% means no effect; nearly all actives have a fitted effect of over 50% in size
# KB-3-1 tox – KB-3-1 parental cell cytotoxicity | Potency, µM (series often up to 46.1 µM), usual class: cytotoxic | KB-3-1 viability, CellTiter-Glo ATP luminescence, 72 h | 1.4% of 400,000 active; also: % is scaled to controls: 0 for no effect and ±100 for the full control effect; nearly all actives have a fitted effect of over 60% in size
#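 Screening of KB-3-1 cells (DMEM, 10% FBS, phenol-red free) ran from lowest to highest compound concentration; after 72 h at 37 °C viability was read luminescently and curves fitted.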
# SW480 rereplic – induces DNA re-replication in SW480 colon adenocarcinoma cells; SW480 DNA re-replication, Hoechst DNA content imaging, 48 h; Potency, µM (top dose mostly 46.1 µM), inactives show at the top dose re-replication activation, actives largely listed as activators; 1.8% of 340,000 active; AID 624297; also: % of control where 0% means no effect; nearly all actives have a fitted effect of over 55% in size
#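 DNA re-replication was detected as more nuclei of elevated Hoechst intensity after 48 hr exposure to compound (23 nL pinned per well of 250 cells).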
# HT1080 IDH1KD tx – HT-1080 IDH1 knockdown cell toxicity (counter line); HT-1080 IDH1 knockdown viability, ATP luminescence, 48 h; Potency, µM (series often up to 46.1 µM), for the others: at the top dose activity, negative = toxicity, most hits filed as cytotoxic; 2% of 360,000 active;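 also: 0% = DMSO wells and -100% = cell-free medium wells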
#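 Knockdown cells (IDH1KD HT-1080) received compounds 2 h after plating at 750 cells/well and were kept 48 h at 37 °C in 5% FBS RPMI. A CellTiter-Glo luminescence read gave % activity for curve fitting.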
# HT1080NT lethal – kills 2HG-producing HT-1080-NT fibrosarcoma cells | HT-1080-NT fibrosarcoma viability, CellTiter-Glo ATP luminescence, 48 h | Potency, µM (series often up to 46.1 µM), inactives show at the top dose activity, negative = less viability, usual class: cytotoxic | 1.6% of 360,000 active;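 also: NT is the 2HG producing partner of a matched IDH1 knockdown line; 0% = DMSO-treated cells and -100% = media-only wells without cells; nearly all actives have a fitted effect of over 55% in size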
#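 750 cells/well, RPMI + 5% FBS; 2 h settle, compound pin-transfer, 48 h at 37 degrees C. CellTiter-Glo 10 min RT, luminescence. Normalized to DMSO and media-only wells.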
# KB-V1 MDR tox – kills drug-selected multidrug resistant KB-V1 cells | KB-V1 MDR cells viability, CellTiter-Glo, 72 h | Potency, µM (top dose mostly 46.1 µM), actives largely listed as cytotoxic | 3.4% of 400,000 active; also: % is scaled to controls: 0 for no effect and ±100 for the full control effect; nearly all actives have a fitted effect of over 60% in size
#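 KB-V1 cells (P-gp-expressing MDR subline of KB-3-1) in phenol-red-free DMEM with 10% FBS were exposed to library compounds over a concentration series for 72 h at 37 degrees C. Viability read by CellTiter-Glo luminescence; concentration-effect curves fitted after normalization.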
# Starred values were filed as active, the others as inactive; i = inactive; ? = inconclusive; . = not tested or not shown; [ ] = another dose, or the depositor's remark. Calls follow the shape of the dose curve; as a rule, active = well fitted curve in the direction sought with a large enough effect; inconclusive = small, poorly fitted or top-dose-only effect, or another doubt; inactive = no such curve, though single readings can be large; an effect the other way counts as inactive or inconclusive. Potency is read from the fitted curve at half-maximal effect.
SMILES,MCF10A rerep,KB-3-1 tox,SW480 rereplic,HT1080 IDH1KD tx,HT1080NT lethal,KB-V1 MDR tox
Oc1ccc(/C=N/n2c3ccccc3c3ccccc32)cc1,?,i,14%,23µM*,?,i
CCOC(=O)NC(=O)COC(=O)c1cccc2ccccc12,-6%,i,-6%,14%,12%,i
Cc1ccccc1NC(=O)Cc1nc(COC(=O)c2ccc(NC(N)=O)cc2)cs1,-16%,i,-7%,-11%,-20%,i
CCC1C/C(=C\c2cc(OC)c(OC)cc2OC)C(=O)/C(=C/c2cc(OC)c(OC)cc2OC)C1 (configuration not stated),4.6µM*,?,18µM*,21µM*,13µM*,i
O=C(C1CCC(CNS(=O)(=O)c2ccccc2)CC1)N1CCOCC1 (configuration not stated),12%,i,-4%,0%,-2%,i
CCCCn1ccnc1C(=O)c1ccc(S(=O)(=O)N2CCCC2)cc1,8%,i,?,1%,0%,?
O=S(=O)(NCc1ccccc1)c1ccc(S(=O)(=O)NCC2CCCO2)cc1 (configuration not stated),-2%,?,?,-4%,-1%,i
O=C(NCC1CCCO1)C(=Cc1cccc([N+](=O)[O-])c1)C(=O)NCC1CCCO1 (configuration not stated),?,?,?,?,16µM*,i
CC(=O)Nc1cccc(C(=O)/C=C/c2ccc(C)cc2)c1,21µM*,?,?,?,-5%,i
CCOc1cccc2sc(N(Cc3cccnc3)C(C)=O)nc12,.,i,.,.,.,i
C=CC(=O)Nc1cccc(Oc2ccnc(Nc3ccc(N4CCN(C)CC4)cc3)n2)c1,18µM*,?,?,-19%,-24%,i
CC(C)Nc1nc(N)c(C(=O)C23CC4CC(CC(C4)C2)C3)s1,23µM*,i,21%,-4%,-1%,i
O=C(O)COc1ccc2c(c1)O/C(=C\c1cccs1)C2=O,?,i,16µM*,12%,1%,i
O=C(NCC1CCCO1)c1ccccc1NS(=O)(=O)c1cc([N+](=O)[O-])ccc1Cl (configuration not stated),6%,?,3%,-7%,-11%,16µM*
CC(=O)Nc1c(O)nc(SCC(=O)Nc2c(C)cccc2C)[nH]c1=O,0%,i,-9%,10%,9%,i
CCOC(=O)C(/C(C)=N/NC(=O)C1CC1c1ccccc1)C(C)C (configuration not stated),-2%,i,?,0%,-1%,16µM*
CCc1ccc(C2c3c(oc4cc(C)c(C)cc4c3=O)C(=O)N2c2nc(C)c(C(=O)OC)s2)cc1 (configuration not stated),.,i,.,.,.,i
COc1ccc(C(=O)Nc2cccnc2Sc2ccc(Cl)cc2)cc1,-13%,i,-1%[9.22 µM],-19%,4%,i
CCOc1cccc2sc(N(CCN(C)C)C(=O)c3cc4ccccc4cc3OC)nc12,22%,i,81%,21µM*,?,i
Cc1cc(NCCO)nc(-n2nc(C)cc2C)n1,-4%,i,2%,6%,5%,i
Cc1nc(-c2ccc([N+](=O)[O-])cc2)nc2[nH]ccc(=O)c12,10%,i,-12%,30%,?,i
O=C(CCC(=O)Nc1ccc(F)cc1)N/N=C/c1c[nH]c2ccccc12,0%,i,-5%,-12%,-2%,i
Cn1c(=O)c2c(nc(NCc3ccccc3)n2CCCc2ccccc2)n(C)c1=O,?,?,-6%,-15%,-7%,2.9µM*
CC(=O)Nc1ccc(-c2nnc(SCc3ccccc3C#N)n2C)cc1,2%,i,-6%,0%,2%,i

# Bioassay records from PubChem.
